Bioassay records: PubChem, Broad Institute
Not all results are given here.
aSyn 5UTR act: Activators via SNCA 5'UTR binding, MLPCN; activity score, % (tested at 7.5 µM), hits read low; AID 1814, 2009; 7.1% of 300,000 active; alpha-synuclein 5'UTR reporter, activators screen; in the data active = activity score below about -60%
* = called active by the depositor.

SMILES | aSyn 5UTR act
Cc1ccc2nc(-c3ccc(NC(=O)CCN4C(=O)c5ccccc5C4=O)cc3)sc2c1 | -171.3*
Cc1cccc(Nc2nnc(SCC(=O)Nc3ccccc3[N+](=O)[O-])s2)c1C | -90.5*
COc1ccc(NCc2nnc(SCC(=O)c3ccc(OC)cc3)n2C)cc1 | -127.4*
O=C(Nc1ccc(Cl)cc1Cl)c1cc2ccccc2o1 | -110.2*
O=C(Oc1ccc2c(c1)OCO2)c1ccc(F)cc1Cl | -176.2*
CCC1(c2ccc(Cl)cc2)NC(=S)N(c2ccc(C)cc2)N1 (stereo not drawn) | -307.7*
Nc1nccc(-c2ccc(-n3cccc3)cc2)n1 | -132.1*
O=C(Nc1nc2ccsc2c(=O)s1)c1ccco1 | -129.9*
C/C(=N\NC(=O)CSCc1ccccc1Cl)c1cc(O)ccc1O | 61.8
Cc1c(C(=O)N/N=C/c2c(O)ccc3ccccc23)nnn1-c1nonc1N | 63.4
CC(=O)NCCc1nc2cc(NC(=O)c3ccc(Cl)cc3)ccc2n1C | -97.6*
COc1ccc(S(=O)(=O)n2ccc(-c3cnc(-c4ccccc4)s3)n2)cc1 | -139.9*
Cc1cccc(/C=N/NC(=O)Cc2cccs2)c1 | -73.8*
COc1cccc(-c2noc(C3CCCN(C(=O)CC(C)(C)C)C3)n2)c1 (stereo not drawn) | -126.8*
Cc1ccc(C(=O)Nc2cccc(C(=O)NCc3ccco3)c2)cc1 | -71.6*
COc1ccc(/C=C/C(=O)c2ccc(Cl)s2)cc1O | -147.4*
CCN(CC(=O)Nc1ccc2c(c1)OCCO2)C(=O)/C=C/c1cccc(OC)c1OC | -93.2*
Cc1ccc(C(=O)N2c3ccccc3CC2C)o1 (stereo not drawn) | -92.3*
COc1ccccc1-c1cc(C(F)(F)F)nc(S(=O)(=O)CCCC(=O)Nc2cc(C)on2)n1 | -65.3*
O=C(NCc1ccco1)c1cc(-c2ccc(F)cc2)on1 | -198.2*
CC(C)CC(=O)NC(=S)Nc1sc2c(c1C(N)=O)CCC2 | -99.6*
Cc1cc2nn(-c3ccccc3)nc2cc1NC(=O)c1cccs1 | -195.6*
O=C(CCl)Nc1ccccc1C(=O)Nc1ccc2c(c1)OCO2 | -86.9*
O=C(NCc1ccco1)c1cc(-c2ccc(Cl)cc2)on1 | -130.1*
COc1cc2cc(-c3ccc(OC)c(OC)c3C)nc(N)c2cc1OC | 95.5
SMILES | aSyn 5UTR act
CCOc1ccccc1NC(=O)c1ccc2ccccc2c1 | -80.7*
CN(C)CC/C=C1\c2ccc(F)cc2Sc2cc(F)c(Cl)cc21 | 103.4
COc1ccccc1C(=O)O/N=C(\N)c1ccc(Cl)cc1 | -263.7*
COc1ccc2nc(C)cc(N/N=C/c3cccc(OC)c3O)c2c1 | 99.8
Cc1cc(NC(=O)/C=C/c2ccccc2Cl)no1 | -248.6*
CC(=O)c1c(C)[nH]c(C(=O)Nc2ccc(C)cn2)c1C | 84.9
Cc1cccc(C(=O)n2c(=S)nc3ccccn32)c1 | -102.5*
Cc1occc1C(=O)N/N=C/C=C/c1ccccc1 | -138.1*
CCCOc1ccc(-c2csc(N)n2)cc1[N+](=O)[O-] | -81.2*
C/C(=N\NC(=O)c1ccccc1)c1cccc(Br)c1 | -109.7*
Fc1ccc(-c2csc(Nc3ccccn3)n2)cc1 | -77.0*
CCc1ccc(/C=C/C(=O)c2cc(Br)ccc(=O)c2O)cc1 | 72.1
COCCNC(=O)Cc1c(C)c2c(cc(C)c3c(C(C)(C)C)coc32)oc1=O | -115.5*
CCN(CC)c1ccc(/C=N/NC(=O)c2ccccn2)cc1 | -125.3*
CCC(=O)NC(c1cccs1)c1cc(Cl)c2cccnc2c1O (stereo not drawn) | 86.2
Cc1ccc(NC(=O)Nc2cccs2)cc1 | -130.1*
Nc1nc(-c2ccccc2)nc2sc3c(c12)CCCC3 | -138.7*
O=C(NC(=S)Nc1ccc2c(c1)OCO2)c1ccc(Cl)cc1 | -143.2*
CCc1ccc(OCC(=O)Nc2ncn[nH]2)cc1 | -87.5*
N#C/C(=C\c1ccc(OCc2ccc(Br)cc2)cc1)C(=O)Nc1cccc(C(=O)O)c1 | -76.2*
Cc1ccc(-c2noc(-c3cc4ccccc4oc3=O)n2)cc1 | -80.0*
O=C(Nc1ccc(NC(=O)c2cccs2)c(Cl)c1)c1ccco1 | -122.8*
CCCc1ccc(C(=O)NNc2ccccc2F)cc1 | -110.2*
Cc1ccc(NC(=S)Nc2nc(CC(=O)Nc3ccccc3)cs2)cc1 | -118.8*
CC1CCN(c2ncnc3c2cnn3-c2ccccc2)CC1 | -118.8*
SMILES | aSyn 5UTR act
CCC1CCCCN1CCCNC(=O)c1ccc2nc(N3CCCCC3)sc2c1 (stereo not drawn) | -280.1*
COc1ccc(C(=O)Nc2ccc(N3CCN(C)CC3)cc2)cc1 | -164.6*
COc1cc2oc(-c3ccc(O)cc3)cc(=O)c2c(O)c1OC | -73.4*
Cc1ccc(/C=N/Nc2ccc(F)cc2F)s1 | -179.5*
COc1ccc(C)c2sc(N(CCCN(C)C)C(=O)c3ccc(S(=O)(=O)N4CCc5ccccc5C4)cc3)nc12 | 91.1
O=C(/C=C/c1c[nH]c2ccccc12)c1cccc2ccccc12 | -94.7*
CCOc1ccc(CNC(=O)Nc2ccccc2)cc1 | -102.6*
O=C(Nc1ccc2c(c1)nc1n2CCOC1)c1ccccc1 | -80.4*
